The supplement of paper PMC8728848
Only a selection was taken, and the strongest signals are over-represented in it overall.

Key:
Assay in all cases: glycan array binding signal (z-score within array); higher = stronger binding
Settings in all cases: glycan notation: IUPAC condensed, linker removed
Fuc(a1-2)Gal = target: Fuc(a1-2)Gal
In short: (§1)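 From the Consortium for Functional Glycomics database, 3228 arrays were curated, keeping only those whose protein sequence was available. Binding is given as a within-array Z-score averaged across arrays sharing a protein sequence and across linkers. Negative Z-scores can be read as non-binding.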

[1] = target: Fuc(a1-2)Gal(b1-3)GlcNAc(b1-2)Man(a1-3)[Fuc(a1-2)Gal(b1-3)GlcNAc(b1-2)Man(a1-6)]Man(b1-4)GlcNAc(b1-4)GlcNAc
In short: as §1

[2] = target: Fuc(a1-2)Gal(b1-4)[Fuc(a1-3)]GlcNAc(b1-2)[Fuc(a1-2)Gal(b1-4)[Fuc(a1-3)]GlcNAc(b1-4)]Man(a1-3)[Fuc(a1-2)Gal(b1-4)[Fuc(a1-3)]GlcNAc(b1-2)Man(a1-6)]Man(b1-4)GlcNAc(b1-4)GlcNAc
In short: as §1

[3] = target: Fuc(a1-2)[Gal(a1-3)]Gal(b1-3)GlcNAc(b1-2)Man(a1-3)[Fuc(a1-2)[Gal(a1-3)]Gal(b1-3)GlcNAc(b1-2)Man(a1-6)]Man(b1-4)GlcNAc(b1-4)GlcNAc
In short: as §1

[4] = target: Fuc(a1-2)[Gal(a1-3)]Gal(b1-3)GlcNAc(b1-2)Man(a1-3)[Fuc(a1-2)[Gal(a1-3)]Gal(b1-3)GlcNAc(b1-2)Man(a1-6)]Man(b1-4)GlcNAc(b1-4)[Fuc(a1-6)]GlcNAc
In short: as §1

[5] = target: Fuc(a1-2)[Gal(a1-3)]Gal(b1-3)GlcNAc(b1-3)GalNAc
In short: as §1

[6] = target: Fuc(a1-2)[Gal(a1-3)]Gal(b1-4)GlcNAc
In short: as §1

[7] = target: Fuc(a1-2)[Gal(a1-3)]Gal(b1-4)[Fuc(a1-3)]GlcNAc(b1-3)GalNAc
In short: as §1

[8] = target: Fuc(a1-2)[GalNAc(a1-3)]Gal(b1-3)GalNAc(a1-3)[Fuc(a1-2)]Gal(b1-4)GlcNAc
In short: as §1

[9] = target: Gal(a1-3)Gal(b1-4)GlcNAc(b1-2)Man
In short: as §1

[10] = target: Gal(a1-3)[Gal(a1-4)]Gal(b1-4)GlcNAc
In short: as §1

Gal(a1-6)Glc = target: Gal(a1-6)Glc
In short: as §1

Gal(b1-3)GalNAc(b1-3)Gal = target: Gal(b1-3)GalNAc(b1-3)Gal
In short: as §1

Gal(b1-3)GlcNAc = target: Gal(b1-3)GlcNAc
In short: as §1

[11] = target: Gal(b1-3)[Fuc(a1-4)]GlcNAc(b1-3)Gal(b1-4)[Fuc(a1-3)]GlcNAc
In short: as §1

[12] = target: Gal(b1-3)[Fuc(a1-4)]GlcNAc(b1-6)GalNAc
In short: as §1

[13] = target: Gal(b1-3)[Neu5Ac(a2-6)]GlcNAc(b1-4)Gal(b1-4)Glc
In short: as §1

Gal(b1-4)Glc = target: Gal(b1-4)Glc
In short: as §1

[14] = target: Gal(b1-4)GlcNAc(b1-2)Man(a1-3)[Gal(b1-4)GlcNAc(b1-2)Man(a1-6)][Gal(b1-4)GlcNAc(b1-4)]Man(b1-4)GlcNAc(b1-4)[Fuc(a1-6)]GlcNAc
In short: as §1

[15] = target: Gal(b1-4)GlcNAc(b1-2)[Gal(b1-4)GlcNAc(b1-6)]Man(a1-6)[Gal(b1-4)GlcNAc(b1-2)Man(a1-3)]Man(b1-4)GlcNAc(b1-4)GlcNAc
In short: as §1

[16] = target: Gal(b1-4)GlcNAc(b1-3)Gal(b1-4)Glc
In short: as §1

[17] = target: Gal(b1-4)GlcNAc(b1-3)Gal(b1-4)GlcNAc(b1-3)Gal(b1-4)GlcNAc(b1-2)Man(a1-3)[Gal(b1-4)GlcNAc(b1-3)Gal(b1-4)GlcNAc(b1-3)Gal(b1-4)GlcNAc(b1-2)Man(a1-6)]Man(b1-4)GlcNAc(b1-4)[Fuc(a1-6)]GlcNAc
In short: as §1

[18] = target: Gal(b1-4)GlcNAc(b1-3)Gal(b1-4)GlcNAc(b1-3)GalNAc
In short: as §1

[19] = target: Gal(b1-4)GlcNAc(b1-3)GalNAc
In short: as §1

Gal3S(b1-3)GalNAc = target: Gal3S(b1-3)GalNAc
In short: as §1

B1: CcfD (Bacteroides fragilis), Q5L9G4 (protein)
chain: MKKQNSIYTLLIALLCFVSSCDYLGVSDQLAGGLQNTEQVFDNVSYTKRWYANVFAGIPDYSGINSVNVGAFKNPWTGMCDELVVGYGNSSKYNNSDRNAANMGFHRYGDCYKYIRQANIFLQKAHPIMTTGTQGDQLLEDELTQMKANVRFMRAFYHYLLFEQYGPIILVKDKIYNATEDQDVPRNTVDEVIEYIDSELTAVASELTQEPIFEDKDYRAWPTKGVALAVRAKLWLYAASPLLNGGYREALSVTNPDGTRLFPDYDAGKWEKALAACKDFIDYAEAGRYELYKEYKDDNGAVIDPDKSVYNLFQKYTHEIIWATANNDWGGMNGDAFDRRIAPRCEKNGLGSTGVTQELVDAFYMKDGFPVSATAYLPQSTLYQEEGYGTYKDQNDNFSKKYTNVTVSNRYLNREPRFYNTVFFNGRQWPVSCNQVLFYNGGNSGVQEGQATLTGYMLFKRFNRSVSLTNPGVASQFRPSIIFRLADFYLMYAEAANEVNPNDARVLKYLNLVRERAGLPDIETLNPAIRGNQELQRAAIQRERQIELATEGQRYFDVRRWMIADKNGEGRQNGYVHGMNVRGESNDKEDFNRIVEASQIVFNRKMYLYPMPDSEMRKTKNLVQNPGW
- glycan array binding signal (z-score) (Fuc(a1-2)Gal): 0.811
- glycan array binding signal (z-score) [1]: 5.05
- glycan array binding signal (z-score) [2]: 3.75
- glycan array binding signal (z-score) [3]: 2.68
- glycan array binding signal (z-score) [4]: 0.2
- glycan array binding signal (z-score) [5]: 0.095
- glycan array binding signal (z-score) [6]: 0.056
- glycan array binding signal (z-score) [7]: 0.64
- glycan array binding signal (z-score) [8]: 2.62
- glycan array binding signal (z-score) [9]: -0.588
- glycan array binding signal (z-score) [10]: -1.43
- glycan array binding signal (z-score) (Gal(a1-6)Glc): -0.384
- glycan array binding signal (z-score) (Gal(b1-3)GalNAc(b1-3)Gal): -0.456
- glycan array binding signal (z-score) (Gal(b1-3)GlcNAc): 0.42
- glycan array binding signal (z-score) [11]: 2.86
- glycan array binding signal (z-score) [12]: -0.036
- glycan array binding signal (z-score) [13]: 0.607
- glycan array binding signal (z-score) (Gal(b1-4)Glc): -0.056
- glycan array binding signal (z-score) [14]: 3.04
- glycan array binding signal (z-score) [15]: -0.896
- glycan array binding signal (z-score) [16]: 0.627
- glycan array binding signal (z-score) [17]: 1.57
- glycan array binding signal (z-score) [18]: 0.43
- glycan array binding signal (z-score) [19]: -0.998
- glycan array binding signal (z-score) (Gal3S(b1-3)GalNAc): 0.942
